Measured values from the supplement of paper PMC6555819.

Key:
Assay in all cases: PBM binding z-score (relative to random genomic background probes); higher = stronger binding; sequences stand for … in GC…GCGATTGACAGCGTAGAATGAAGG
[1] = test system: RARb homodimer (NR concentration 270 nM)
How it was run: (§1)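 Ligand-free nuclear receptor dimers were applied to custom Agilent 4×180K protein-binding microarrays whose double-stranded probes carried direct-repeat seeds, single-nucleotide variants, half-site ablations and random human genomic background sequences in 34-nt variable regions. Incubation lasted 1 h. Binding z-scores were computed against the random background probes from regression-normalized fluorescence.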

[2] = test system: RARg:RXRa (NR concentration 270 nM, RXRa partner concentration 90 nM)
How it was run: as §1

[3] = test system: RARg homodimer (NR concentration 270 nM)
How it was run: as §1

[4] = test system: RXRa DBDmut IVT, anti-RXR (DBD mutation: RXRa K156A/R161A, NR concentration 90 nM)
How it was run: as §1

[5] = test system: RXRa homodimer (NR concentration 180 nM)
How it was run: as §1

[6] = test system: THRa:RXRa (NR concentration 90 nM, RXRa partner concentration 90 nM)
How it was run: as §1

[7] = test system: THRa homodimer (NR concentration 90 nM)
How it was run: as §1

[8] = test system: VDR homodimer (NR concentration 270 nM)
How it was run: as §1

| Sequence | PBM binding z-score [1] | PBM binding z-score [2] | PBM binding z-score [3] | PBM binding z-score [4] | PBM binding z-score [5] | PBM binding z-score [6] | PBM binding z-score [7] | PBM binding z-score [8] |
| --- | --- | --- | --- | --- | --- | --- | --- | --- |
| TAGCCTAGGTAATTGGGCCAGTATAGTACGCATC | -0.403 | -0.17 | -0.133 | -1.07 | -0.301 | -0.106 | -0.68 | -0.642 |
| TAGACTAGGTCAGATCGGGCCAGTATACGCTATA | 1.99 | 2.46 | 3.56 | -0.416 | 1.24 | 3.92 | -0.175 | -0.33 |
| AATACAGGGTCACTAGGCCATAGTAGGTACGAAT | 3.38 | 5.37 | 4.61 | 2.58 | 5.6 | 3.55 | 1.24 | 2.98 |
| GATACAGGGTCACCTAGAGGCCAGAGTATGGAAA | 3.89 | 7.38 | 5.66 | 2.02 | 6.04 | 3.91 | 1.32 | 1.97 |
| TAGCCTAGGTCATTCAGGGGCCAGTATCGAAAGC | 3.55 | 5.82 | 4.73 | 1.96 | 3.05 | 3.47 | 0.885 | 1.48 |
| CAGCCTAGGTAAGGGCCAGTATAGGAGGAACGTT | -0.166 | -0.284 | 0.264 | -1.12 | -0.418 | -0.373 | -0.773 | -0.434 |
| GCGACTGGGGCATCAGGAGGTTACCATAACTTAA | 1.59 | 2.07 | 0.983 | 0.162 | 0.852 | 1.66 | -0.0939 | 0.186 |
| CCTAGTTGGTTAGGAGGTCACACACCGGATATGA | 3.78 | 4.04 | 3.53 | 0.861 | 3.97 | 3.42 | 2.5 | 3.06 |
| GCGACTGTGGCAAAGCAGGTTACCATAAGGTTGG | 0.168 | -0.101 | -0.193 | -0.432 | 0.102 | 1.22 | -0.306 | -1.03 |
| ACAGACCGGTGAGTGAAGGTAACTCAGCTGGACG | -0.506 | -0.114 | -0.11 | -0.55 | -0.109 | 0.21 | -0.915 | -0.72 |
| TCGTGTAGATCAATAGAGGTTAAGAAAGTGCGCT | 1.47 | 0.551 | 0.428 | 0.621 | 1.23 | 2.09 | -0.291 | 0.428 |
| TGTCAAAGTTCAAAGTTAACGTAAGTATCCACAC | 3.88 | 5.8 | 5.72 | 4.53 | 5.86 | 2.62 | 0.00571 | 4.02 |
| TCATATAGGTATATGCTAGGTGAAAGTCCGATCT | 0.347 | 0.291 | 0.277 | 1.6 | 0.588 | 1.23 | 0.758 | -0.0233 |
| AGTTAAAGTTCATCTAGGTAACGTAAGATATGCT | 3.84 | 5.06 | 5.65 | 4.63 | 4.14 | 3.21 | 0.583 | 5.32 |
| TCTTGTAGCTCAATAGAGGTTAAGAAAGTGCGCT | 0.952 | 0.354 | 0.113 | 0.261 | 0.994 | 1.27 | -0.704 | -0.137 |
| CGTCCAAGGTCAGCAGGCCAGTGAAAGCGACGTG | 4.1 | 5.07 | 5.77 | 2.47 | 3.86 | 3.74 | 1.89 | 1.25 |
| ACAGACAGGTGAGTGACGGTAACTCAGCTGGACG | -0.222 | 0.269 | 0.362 | -0.203 | 0.416 | -0.128 | -0.727 | -0.577 |
| CAGGCTAGGTCAGGGCCAGTATAGGAGGAACGTT | 2.77 | 3.07 | 4.16 | -0.54 | 1.45 | 1.95 | 0.49 | 0.035 |
| GCTGCTAGGTCAGGTAGGTCAGCTAACGGGTACG | 4.09 | 4.09 | 4.85 | 0.899 | 2.38 | 2.78 | 0.866 | 0.966 |
| TCGCGTAGGTTAGTCGGGGCATTCAGCCAACATA | 0.519 | 0.0765 | -0.112 | 0.21 | -0.0315 | 1.26 | -0.0265 | 0.208 |
| CCGACTGGGGCATAAGGTAACCATAAGCCAGCCC | 0.572 | 0.385 | 0.436 | -0.779 | 0.252 | 1.72 | 1.34 | -0.312 |
| GGAACGAGGGCAAAGTTGATACCATCTGTCGACG | 1.63 | 2.14 | 2.02 | 2.79 | 2.18 | 1.47 | 0.0828 | 2.09 |
| CCATACGGGTCACTCCAGGTTATAGCATCGGAGT | 2.96 | 4.24 | 3.85 | 0.942 | 4.03 | 5.15 | 0.591 | 1.76 |
| AGTCAAGGTTCACTAGGTAACGTAAGATTCAGCT | 1.85 | 2.74 | 2.72 | 3.92 | 2.57 | 1.8 | 0.553 | 3.78 |
| CGTCCAAGGTCAATGGTAGGTCAGTGAAAGCATT | 5.21 | 7.79 | 6.78 | 3.44 | 5.41 | 4.33 | 2.72 | 2.73 |
| GGAACGAGGGCAAGTTCATAGCAGAGTTTGATGG | 2.84 | 2.99 | 3.16 | 3.64 | 2.16 | 2.35 | 0.375 | 5.08 |

| Sequence | PBM binding z-score [1] | PBM binding z-score [2] | PBM binding z-score [3] | PBM binding z-score [4] | PBM binding z-score [5] | PBM binding z-score [6] | PBM binding z-score [7] | PBM binding z-score [8] |
| --- | --- | --- | --- | --- | --- | --- | --- | --- |
| AGAACGAGGGCAATGACTTGATAGCACGGGTGGC | 1.08 | 1.18 | 1.67 | 1.64 | 1.08 | 0.826 | 0.042 | 0.435 |
| TCTAGGAGGACACGAAAGGTCAGAGCTCGACATC | 4.84 | 4.88 | 5.11 | 1.35 | 4.21 | 3.98 | 1.4 | 0.994 |
| ACTAGCAGTCCAAGGGTCACTCAAGATTAGTCCG | 3.7 | 3.72 | 3.27 | 0.612 | 3.58 | 2.61 | 0.466 | 1.15 |
| CTCGAAAGGTCGGTTGAGGTGAGTATTCGGATAA | 2.52 | 2.59 | 2.91 | 1.01 | 2.25 | 4.98 | 1.25 | 0.522 |
| CCAACTAGGTCAAGGTCAAAGTCGGTTTGTGCCA | 5.31 | 6.08 | 6.54 | 3.17 | 5.72 | 4.33 | 4.25 | 4.39 |
| TAGCCTAGGTCAGATCGGGCCACTATACGCTATA | 2.48 | 2.78 | 3.37 | -0.221 | 1.48 | 4.72 | 0.493 | 0.0583 |
| TCATATTGGTAAAAGGTGAAAGTCGGTGTGGTAA | 2 | 1.24 | 0.709 | 1.66 | 1.99 | 1.62 | 0.665 | 0.829 |
| CCTTACGGGTCACTTCAGGTTATAGCATCGGAGT | 2.86 | 4.35 | 4.1 | 1.67 | 4.38 | 5.04 | 1.29 | 1.71 |
| TCGAGTAGGTTACAAATGGGGCATTCAGCTTTCT | 0.369 | 0.68 | 0.323 | 0.884 | 0.39 | 0.1 | -0.394 | -0.133 |
| ACTAGCAGGCCAAGTTTAGGTCACTCAAACAAAG | 2.6 | 3 | 2.44 | 0.0394 | 0.727 | 3.43 | 2.59 | 0.966 |
| CCGACTGGGGCAAGATTACCATAACGCACAGCCA | 0.349 | 0.185 | 0.477 | -0.0134 | 0.0853 | -0.474 | -0.565 | -0.566 |
| TCCTGTAGATCAGCAGGTTAAGAAAGCTGGCCAA | -0.00726 | -0.0905 | -0.286 | 0.636 | 0.412 | 0.129 | -0.526 | -0.526 |
| CAGCCTGGGTCAGGGCCAGTATAGGAGGAACGTT | 2.07 | 2.63 | 2.76 | -1.29 | 1.51 | 1.09 | -0.124 | -0.545 |
| TTACCAAGGTGAAAGGTCGCTGATGCACGCCTTG | 2.77 | 4.17 | 2.3 | 0.982 | 5.52 | 3.19 | 0.725 | 0.555 |
| TCTTGTAGATCCAGCAGGTTAAGAAAGCCTGAGT | -0.0215 | -0.196 | -0.399 | 0.513 | 0.171 | 0.192 | -0.236 | -0.224 |
| AGTCAAAGTTCACTAGGTAACGTACGATTCAGCT | 4.12 | 4.87 | 5.61 | 4.41 | 3.85 | 2.2 | 0.165 | 4 |
| TATACAGGGTCAAAGGCAAGAGTACGAATGTCGA | 3.28 | 5.58 | 5.01 | 3.09 | 6.4 | 3.48 | 1.05 | 3.39 |
| ATGGAAAGGTCGAGGTGAGTATAGAGAAAGGGAA | 3.16 | 4.21 | 4.21 | 0.469 | 4.53 | 3.15 | 1.47 | 0.902 |
| TCTCGGAGGACACGAAGATCAGAGCTTTCCAGAG | 0.193 | 0.499 | 1.05 | 0.0261 | 0.273 | 1.1 | 0.242 | -0.899 |
| ACTATCAGTTGAGACGAGGGCAACCGATAGGTTG | 1.12 | 0.732 | 0.78 | 0.39 | 0.625 | 2.59 | 0.179 | 0.822 |
| CCTGCTAGGTCAATGGTCAACTAAAGCAGCTCGC | 3.11 | 3.77 | 4.5 | 1.64 | 2.55 | 2.41 | 0.723 | 0.324 |
| CAAACTAGGTCCCCGGAAGGTCAAAGTCCGCATG | 4.26 | 4.15 | 3.32 | 0.0846 | 3.49 | 2.91 | 1.33 | 2.2 |
| AGAACAAGGGCAATGAGTTGATAGCACGGGTGGC | 0.907 | 1.1 | 1.4 | 1.14 | 0.654 | 0.418 | -0.2 | 2.73 |
| AGAACAAGGGCACGCTGAGTTGATAGCAGAGTAG | 1.11 | 1.6 | 1.99 | 1.22 | 0.942 | 1.28 | -0.108 | 1.07 |
| TCGAGTAGGTTACCAAAGGGGCATTCAGCTTTCT | 1.34 | 2.2 | 0.617 | 0.44 | 0.779 | 0.46 | -0.71 | 0.0103 |
| ATCTCTAGGTAACCAAGTCCAGTGAATGCCGAAC | 0.289 | 0.196 | 0.238 | 0.275 | 0.184 | 0.825 | 0.807 | 0.463 |
